From PubChem BioAssay (EPA / NIEHS)
Active and inactive are the calls of the source. Rule for the calls: active = hit-call score of the fitted dose curve at least 0.9, where 1 is the maximum; inactive = score below 0.9.

Key:
Conditions in all cases: mRNA level, 48 h; actives raise or lower the signal
[1] = read-out: Cytochrome P450 (CYP24A1), CYP24A1 (gene 1591); experiment: LTEA_HepaRG_CYP24A1: Life Technologies and Expression Analysis (LTEA) Assay for Cytochrome P450 (CYP24A1) using HepaRG (AID 2283478)
Method in brief: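 qRT-PCR read-out: CYP24A1 transcript levels normalized to three housekeeping genes, bidirectional curve fits against 0.5% DMSO baseline. Human HepaRG cells treated 48 h with chemicals at eight concentrations from 100 uM in half-log steps.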

[2] = read-out: Cytochrome P450 (CYP1A2), CYP1A2 (gene 1544); experiment: LTEA_HepaRG_CYP1A2: Life Technologies and Expression Analysis (LTEA) Assay for Cytochrome P450 (CYP1A2) using HepaRG (AID 2283479)
Method in brief: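 HepaRG, 48 h exposure, top 100 uM, half-log 8-pt, 0.5% DMSO vehicle, duplicates. Readout: TaqMan qRT-PCR of CYP1A2 mRNA, housekeeping-normalized (ACTB/GAPDH/POLR2A). Gain/loss fit relative to DMSO baseline.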

[3] = read-out: cysteine-aspartic acid protease (CASP8), CASP8 (gene 841); experiment: LTEA_HepaRG_CASP8: Life Technologies and Expression Analysis (LTEA) Assay for cysteine-aspartic acid protease (CASP8) using HepaRG (AID 2283480)
Method in brief: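 qRT-PCR readout of CASP8 mRNA, normalized to three housekeeping genes, after 48 h chemical exposure of HepaRG cells; 8-point half-log series, top 100 uM, 0.5% DMSO vehicle. Bidirectional curve fitting against DMSO baseline.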

[4] = read-out: Cytochrome P450 (CYP2B6), CYP2B6 (gene 1555); experiment: LTEA_HepaRG_CYP2B6: Life Technologies and Expression Analysis (LTEA) Assay for Cytochrome P450 (CYP2B6) using HepaRG (AID 2283481)
Method in brief: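 Read-out is CYP2B6 mRNA by TaqMan qRT-PCR, normalized to three housekeeping genes and fitted bidirectionally against 0.5% DMSO baseline. Human HepaRG cells received test chemicals for 48 h, top concentration 100 uM, half-log dilutions.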

[5] = read-out: Cytochrome P450 2C19 (Homo sapiens) (UniProt P33261); experiment: LTEA_HepaRG_CYP2C19: Life Technologies and Expression Analysis (LTEA) Assay for CYP2C19 using HepaRG (AID 2283482)
Method in brief: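 HepaRG, 48 h chemical exposure, 8-pt half-log series from 100 uM in 0.5% DMSO, duplicates. Readout: CYP2C19 mRNA by TaqMan qRT-PCR, housekeeping-normalized. Bidirectional fit vs DMSO baseline; phenobarbital 1mM as induction control.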

CYP2C8 (gene 1558) = experiment: LTEA_HepaRG_CYP2C8: Life Technologies and Expression Analysis (LTEA) Assay for CYP2C8 using HepaRG (AID 2283483)
Method in brief: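 HepaRG (human liver line), 48 h chemical exposure, 8-pt half-log series from 100 uM, 0.5% DMSO vehicle. Readout: CYP2C8 transcript by qRT-PCR, housekeeping-normalized. Bidirectional fit vs DMSO baseline.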

CYP2C9 (gene 1559) = experiment: LTEA_HepaRG_CYP2C9: Life Technologies and Expression Analysis (LTEA) Assay for CYP2C9 using HepaRG (AID 2283484)
Method in brief: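 HepaRG, 48 h dosing, 8-pt half-log series, top 100 uM, 0.5% DMSO vehicle. Read-out: CYP2C9 transcript by TaqMan qRT-PCR, housekeeping-normalized (ACTB/GAPDH/POLR2A). Gain or loss fitted vs DMSO baseline.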

CYP2E1 (gene 1571) = experiment: LTEA_HepaRG_CYP2E1: Life Technologies and Expression Analysis (LTEA) Assay for CYP2E1 using HepaRG (AID 2283485)
Method in brief: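 CYP2E1 transcript was measured by TaqMan qRT-PCR in human HepaRG cultures after 48 h chemical exposure (top 100 uM, half-log steps, 0.5% DMSO vehicle). Housekeeping-gene normalization; gain or loss fitted relative to DMSO baseline.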

CYP4A11 (gene 1579) = experiment: LTEA_HepaRG_CYP4A11: Life Technologies and Expression Analysis (LTEA) Assay for CYP4A11 using HepaRG (AID 2283486)
Method in brief: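 CYP4A11 transcript levels were quantified by TaqMan qRT-PCR after HepaRG human liver cells were treated for 48 hours with test chemicals (top 100 uM, half-log dilutions, 0.5% DMSO). Gain or loss of signal was fitted relative to DMSO.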

[6] = read-out: Cytochrome P450 3A4 (Homo sapiens) (UniProt P08684); experiment: LTEA_HepaRG_CYP3A4: Life Technologies and Expression Analysis (LTEA) Assay for CYP3A4 using HepaRG (AID 2283487)
Method in brief: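 Differentiated HepaRG cells, plated 48 h, then dosed 48 h in serum-free induction medium with 0.5% DMSO, 8 half-log concentrations up to 100 uM, duplicate. CYP3A4 mRNA by qRT-PCR, normalized to ACTB/GAPDH/POLR2A; bidirectional fit versus DMSO.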

[7] = read-out: Pro-epidermal growth factor (Homo sapiens) (UniProt P01133); experiment: LTEA_HepaRG_EGF: Life Technologies and Expression Analysis (LTEA) Assay for Epidermal growth factor (EGF) using HepaRG (AID 2283489)
Method in brief: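 qRT-PCR readout of EGF transcript after 48 h chemical exposure of HepaRG cells; eight concentrations from 100 uM down in half-log steps, duplicate wells, 0.5% DMSO vehicle. Bidirectional curve fitting against DMSO baseline.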

[8] = read-out: Ezrin (EZR), EZR (gene 7430); experiment: LTEA_HepaRG_EZR: Life Technologies and Expression Analysis (LTEA) Assay for Ezrin (EZR) using HepaRG (AID 2283491)
Method in brief: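 EZR transcript levels came from Fluidigm qRT-PCR and were normalized to three housekeeping genes after 48 h chemical exposure of HepaRG cells. Dosing used an 8-point half-log series with a 100 uM top concentration in 0.5% DMSO, tested in duplicate; both directions were fitted versus vehicle.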

[9] = read-out: Cytochrome P450 3A7 (Homo sapiens) (UniProt P24462); experiment: LTEA_HepaRG_CYP3A7: Life Technologies and Expression Analysis (LTEA) Assay for CYP3A7 using HepaRG (AID 2283492)
Method in brief: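 CYP3A7 transcript levels were read by TaqMan qRT-PCR on Fluidigm arrays after 48 h chemical exposure of human HepaRG cells, with housekeeping-gene normalisation. Eight half-log concentrations up to 100 uM in 0.5% DMSO were tested in duplicate.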

CYP3A5 (gene 1577) = experiment: LTEA_HepaRG_CYP3A5: Life Technologies and Expression Analysis (LTEA) Assay for CYP3A5 using HepaRG (AID 2283493)
Method in brief: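 qRT-PCR read-out: CYP3A5 transcript in HepaRG lysates, housekeeping-normalized (ACTB/GAPDH/POLR2A), fitted bidirectionally against 0.5% DMSO baseline. Exposure 48 h, eight half-log concentrations up to 100 uM, duplicates.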

[10] = read-out: Cytochrome P450 4A22 (Homo sapiens) (UniProt Q5TCH4); experiment: LTEA_HepaRG_CYP4A22: Life Technologies and Expression Analysis (LTEA) Assay for Cytochrome P450 4A22 (CYP4A22) using HepaRG (AID 2283495)
Method in brief: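 HepaRG, 48 h post-plating -> serum-free induction medium; dosed 48 h, duplicate, 8 conc. (100 uM top, half-log), 0.5% DMSO. Readout: CYP4A22 mRNA by qRT-PCR, ACTB/GAPDH/POLR2A normalization; gain/loss fit relative to DMSO.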

[11] = read-out: Glutathione S-Transferase (GSTA2), GSTA2 (gene 2939); experiment: LTEA_HepaRG_GSTA2: Life Technologies and Expression Analysis (LTEA) Assay for Glutathione S-Transferase (GSTA2) using HepaRG (AID 2283497)
Method in brief: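 qRT-PCR readout of GSTA2 transcript, normalized to three housekeeping genes, fitted bidirectionally against 0.5% DMSO baseline. Differentiated HepaRG cells received compound for 48 h at 8 concentrations (top 100 uM, half-log steps).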

[12] = read-out: DNA damage-inducible transcript 3 (DDIT3), DDIT3 (gene 1649); experiment: LTEA_HepaRG_DDIT3: Life Technologies and Expression Analysis (LTEA) Assay for DNA damage-inducible transcript 3 (DDIT3) using HepaRG (AID 2283488)
Method in brief: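 qRT-PCR readout (Fluidigm TaqMan), housekeeping-normalized to ACTB, GAPDH, POLR2A. HepaRG cells, 48 h exposure, 8-point half-log series from 100 uM in 0.5% DMSO, duplicates. Gain or loss of signal fitted against DMSO baseline.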

[13] = read-out: Early growth response protein 1 (EGR1) transcription factor, EGR1 (gene 1958); experiment: LTEA_HepaRG_EGR1: Life Technologies and Expression Analysis (LTEA) Assay for Early growth response protein 1 (EGR1) transcription factor using HepaRG (AID 2283490)
Method in brief: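 HepaRG, 48 h exposure, 8-pt half-log series from 100 uM, 0.5% DMSO vehicle; EGR1 transcript by TaqMan qRT-PCR (Fluidigm array), housekeeping-normalized; bidirectional fit relative to DMSO baseline.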

[14] = read-out: Fatty Acid-Binding Protein 1 (FABP1), FABP1 (gene 2168); experiment: LTEA_HepaRG_FABP1: Life Technologies and Expression Analysis (LTEA) Assay for Fatty Acid-Binding Protein 1 (FABP1) using HepaRG (AID 2283494)
Method in brief: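 qRT-PCR readout of FABP1 transcript (normalized to three housekeeping genes) after 48 h chemical exposure of HepaRG cells; eight concentrations, half-log steps, max 100 uM, 0.5% DMSO vehicle; gain or loss fitted relative to DMSO baseline.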

Chain of Cytochrome P450 2C19 (Homo sapiens) (P33261 whole entry, looked up): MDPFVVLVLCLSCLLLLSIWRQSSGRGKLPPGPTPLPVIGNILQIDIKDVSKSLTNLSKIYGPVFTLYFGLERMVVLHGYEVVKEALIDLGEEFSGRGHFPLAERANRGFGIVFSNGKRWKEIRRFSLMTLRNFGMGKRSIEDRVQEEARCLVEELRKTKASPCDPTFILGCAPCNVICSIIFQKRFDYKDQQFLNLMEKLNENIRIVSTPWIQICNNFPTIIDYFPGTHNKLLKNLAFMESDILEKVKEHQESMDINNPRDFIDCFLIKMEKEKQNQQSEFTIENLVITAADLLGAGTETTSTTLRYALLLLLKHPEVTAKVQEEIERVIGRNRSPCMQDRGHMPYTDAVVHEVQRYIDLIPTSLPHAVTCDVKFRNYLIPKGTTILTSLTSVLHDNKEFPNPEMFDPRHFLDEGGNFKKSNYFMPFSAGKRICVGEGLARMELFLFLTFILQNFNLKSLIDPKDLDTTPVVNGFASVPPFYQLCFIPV
Chain of Cytochrome P450 3A4 (Homo sapiens) (P08684 whole entry, looked up): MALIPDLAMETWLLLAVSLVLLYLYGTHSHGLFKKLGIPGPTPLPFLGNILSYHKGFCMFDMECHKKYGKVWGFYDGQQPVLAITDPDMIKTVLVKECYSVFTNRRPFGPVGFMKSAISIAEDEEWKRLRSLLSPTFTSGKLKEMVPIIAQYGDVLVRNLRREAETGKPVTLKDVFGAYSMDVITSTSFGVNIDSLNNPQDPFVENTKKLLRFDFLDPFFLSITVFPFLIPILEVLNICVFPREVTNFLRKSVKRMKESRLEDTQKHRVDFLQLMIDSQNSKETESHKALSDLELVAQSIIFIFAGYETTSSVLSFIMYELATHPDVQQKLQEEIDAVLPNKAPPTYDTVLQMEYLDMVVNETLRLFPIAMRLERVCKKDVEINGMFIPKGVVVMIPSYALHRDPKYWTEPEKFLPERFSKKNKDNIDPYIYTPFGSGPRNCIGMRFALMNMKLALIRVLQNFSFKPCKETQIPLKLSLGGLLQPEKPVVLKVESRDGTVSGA
Chain of Cytochrome P450 3A7 (Homo sapiens) (P24462 whole entry, looked up): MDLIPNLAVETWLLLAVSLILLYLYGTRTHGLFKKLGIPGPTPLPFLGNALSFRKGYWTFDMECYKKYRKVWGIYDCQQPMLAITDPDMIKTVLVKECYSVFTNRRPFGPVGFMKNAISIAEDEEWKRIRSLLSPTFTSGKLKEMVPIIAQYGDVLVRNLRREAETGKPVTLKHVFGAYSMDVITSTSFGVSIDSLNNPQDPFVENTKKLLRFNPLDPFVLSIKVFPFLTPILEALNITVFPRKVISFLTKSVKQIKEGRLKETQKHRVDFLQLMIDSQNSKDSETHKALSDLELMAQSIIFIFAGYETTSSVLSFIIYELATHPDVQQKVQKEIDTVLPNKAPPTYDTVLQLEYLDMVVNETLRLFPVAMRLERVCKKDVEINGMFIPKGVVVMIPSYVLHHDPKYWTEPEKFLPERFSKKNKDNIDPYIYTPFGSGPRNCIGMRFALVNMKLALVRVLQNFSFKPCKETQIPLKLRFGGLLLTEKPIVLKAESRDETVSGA

## CC(C)(C)c1ccc(O)c(C(C)(C)C)c1
[1]
  AC50: 0.01 µM (active)
[2]
  AC50: 0.104 µM (active)
[3]
  outcome: inactive
[4]
  outcome: inactive
[5]
  outcome: inactive
CYP2C8 (gene 1558)
  outcome: inactive
CYP2C9 (gene 1559)
  outcome: inactive
CYP2E1 (gene 1571)
  outcome: inactive
CYP4A11 (gene 1579)
  outcome: inactive
[6]
  AC50: 50 µM (active)
[7]
  outcome: inactive
[8]
  outcome: inactive
[9]
  outcome: inactive
CYP3A5 (gene 1577)
  outcome: inactive
[10]
  outcome: inactive
[11]
  outcome: inactive

## CCCOC(=O)c1ccc(O)cc1
[1]
  outcome: inactive
[2]
  outcome: inactive
[3]
  outcome: inactive
[4]
  outcome: inactive
CYP2C8 (gene 1558)
  outcome: inactive
CYP2C9 (gene 1559)
  outcome: inactive
CYP2E1 (gene 1571)
  outcome: inactive
CYP4A11 (gene 1579)
  outcome: inactive
[12]
  outcome: inactive
[7]
  outcome: inactive
[13]
  outcome: inactive
[8]
  outcome: inactive
CYP3A5 (gene 1577)
  outcome: inactive
[10]
  outcome: inactive
[11]
  outcome: inactive

## CCc1ccc(CCOc2ccc(CC3SC(=O)NC3=O)cc2)nc1 (stereo not given)
[1]
  outcome: inactive
[2]
  AC50: 31.6 µM (active)
[3]
  outcome: inactive
[4]
  AC50: 92.5 µM (active)
CYP2C8 (gene 1558)
  AC50: 88.4 µM (active)
CYP2C9 (gene 1559)
  AC50: 77.6 µM (active)
CYP2E1 (gene 1571)
  AC50: 48.5 µM (active)
CYP4A11 (gene 1579)
  AC50: 85.9 µM (active)
[12]
  AC50: 91.3 µM (active)
[7]
  outcome: inactive
[8]
  AC50: 15.9 µM (active)
CYP3A5 (gene 1577)
  outcome: inactive
[10]
  AC50: 84 µM (active)
[11]
  AC50: 78.1 µM (active)

## CC(=O)CC(C)(C)O
[1]
  outcome: inactive
[2]
  outcome: inactive
[3]
  outcome: inactive
[5]
  outcome: inactive
CYP2C8 (gene 1558)
  outcome: inactive
CYP2C9 (gene 1559)
  outcome: inactive
CYP2E1 (gene 1571)
  outcome: inactive
CYP4A11 (gene 1579)
  outcome: inactive
[6]
  outcome: inactive
[12]
  outcome: inactive
[7]
  outcome: inactive
[13]
  outcome: inactive
[8]
  outcome: inactive
[9]
  outcome: inactive
CYP3A5 (gene 1577)
  outcome: inactive
[14]
  outcome: inactive
[10]
  outcome: inactive
[11]
  outcome: inactive

## CN1CCC[C@H]1c1cccnc1
[1]
  outcome: inactive
[2]
  outcome: inactive
[3]
  outcome: inactive
[4]
  outcome: inactive
[5]
  outcome: inactive
CYP2C8 (gene 1558)
  outcome: inactive
CYP2E1 (gene 1571)
  outcome: inactive
CYP4A11 (gene 1579)
  outcome: inactive
[6]
  outcome: inactive
[7]
  outcome: inactive
[8]
  outcome: inactive
[9]
  outcome: inactive
CYP3A5 (gene 1577)
  outcome: inactive
[10]
  outcome: inactive
[11]
  outcome: inactive

## Nc1cccc2c(N)cccc12
[1]
  outcome: inactive
[2]
  AC50: 20.1 µM (active)
[3]
  outcome: inactive
[4]
  AC50: 2.68 µM (active)
[5]
  outcome: inactive
CYP2C8 (gene 1558)
  outcome: inactive
CYP2C9 (gene 1559)
  outcome: inactive
CYP2E1 (gene 1571)
  AC50: 50 µM (active)
CYP4A11 (gene 1579)
  AC50: 50 µM (active)
[6]
  outcome: inactive
[7]
  outcome: inactive
[8]
  outcome: inactive
[9]
  outcome: inactive
CYP3A5 (gene 1577)
  outcome: inactive
[10]
  outcome: inactive
[11]
  AC50: 50 µM (active)

## Cc1cc(CCN2CCN(c3nsc4ccccc34)CC2)cc2c1NC(=O)CC2(C)C
[1]
  outcome: inactive
[2]
  AC50: 12.6 µM (active)
[3]
  outcome: inactive
[4]
  AC50: 79.7 µM (active)
[5]
  AC50: 88.4 µM (active)
CYP2C8 (gene 1558)
  AC50: 82.5 µM (active)
CYP2C9 (gene 1559)
  AC50: 80.3 µM (active)
CYP2E1 (gene 1571)
  AC50: 66.2 µM (active)
CYP4A11 (gene 1579)
  AC50: 63.9 µM (active)
[6]
  AC50: 92 µM (active)
[7]
  outcome: inactive
[8]
  AC50: 9.92 µM (active)
[9]
  AC50: 79.5 µM (active)
CYP3A5 (gene 1577)
  outcome: inactive
[10]
  AC50: 58.6 µM (active)
[11]
  AC50: 81.9 µM (active)
